These results are taken from PubChem BioAssay (EPA / NIEHS).

The structures appear in SMILES notation. Activity calls are given as the source filed them. The calls were made as follows: active = hit-call score of the fitted dose curve at least 0.9, where 1 is the maximum; inactive = score below 0.9.

As a reminder, the AC50 is the concentration giving half of the maximal activity seen.

This assay is described as follows: CCTE_Deisenroth_5AR_NBTE_donor: CCTE's 5alpha-reductase NanoBRET Target Engagement Assay […], Deisenroth Lab (AID 2284319). As to conditions: actives raise or lower the signal. Here is the method:
CCTE_Deisenroth_5AR NBTE (5alpha-reductase NanoBRET Target Engagement Assay) is a cell-based, single-readout assay that uses HEK293T, a human kidney cell line, with measurements taken at 5 hours after chemical dosing in a 384 well plate. This assay includes a primary and secondary screen as well as an autofluorscence screen.CCTE_Deisenroth_5AR NBTE_donor is one of four assay components measured from the CCTE_Deisenroth_5AR NBTE assay. It is designed to make measurements of donor luminescence, as detected by bioluminescence intensity emission signals using spectrometry technology.Data from the assay component CCTE_Deisenroth_5AR NBTE_donor was analyzed into 1 assay endpoint. This assay endpoint, CCTE_Deisenroth_5AR NBTE_donor, was analyzed with bidirectional fitting relative to DMSO as the negative control and baseline of activity. Using a type of inducible reporter, gain or loss-of-signal activity can be used to understand changes in the donor luminescence as related to 5alpha-reductase catalytic function. Furthermore, this assay endpoint can be referred to as a secondary readout, because this assay has produced multiple assay endpoints where this one serves an artifact detection function.
For transient expression of the SRD5A2-NanoLuc fusion protein, HEK293T cells are reverse transfected with pNLF1-C-SRD5A2 expression vector and incubated for 20 hours to facilitate fusion protein expression. For assay setup, 384-well non-binding surface (NBS) microplates are pre-dispensed with test chemical across an 8-point concentration series (10 nM - 29.9 uM) with two technical replicates per run. Cell suspensions are dispensed into the microplates and incubated with test chemical for a duration of three hours. Following pre-incubation with test chemical, the testosterone tracer is dispensed into each well and incubated an additional two hours. The total incubation period with test chemical is five hours, with testosterone tracer added the final two hours to reach target engagement equilibrium. For the NanoBRET endpoint measurements, a solution of Nano-Glo substrate and extracellular NanoLuc inhibitor solution is added to each test well and immediately scanned on a plate reader configured with multichromatic emission settings for donor luminescence ([…]) and acceptor fluorescence ([…]). DMSO solvent controls are included as baseline control. Plate-matched samples are run with mock tracer conditions or testosterone tracer to discriminate any potential non-specific substrate interference.
A general note: BRET reads energy transfer from a luciferase to a nearby fluorophore.
As for `CCN1CCC2(CC1)COc1cc3c(cc12)N(C(=O)c1ccc(-c2ccc(-c4nnc(C)o4)cc2C)cc1)CC3`, the AC50 was 2.7 µM (active).
On to `CC(C)(c1ccc(OCC2CO2)cc1)c1ccc(OCC2CO2)cc1` (stereo unspecified), for which the compound was classed as inactive.
On the same count and under the same terms, under `O=C(Nc1ccc2[nH]ccc2c1)c1cc2cc(F)ccc2n1Cc1cccc(F)c1` stands “inactive”; under `c1cc[c]([Hg][c]2ccccc2)cc1`, “inactive”.
Regarding `C=C(C)C(=O)[O][Sn]([CH2]CCC)([CH2]CCC)[CH2]CCC`, the AC50 was 5.38 µM (active).
As for `O=[N+]([O-])c1ccc(O)c([N+](=O)[O-])c1`, the compound was classed as inactive.
Take `CCC1(c2ccc(N)cc2)CCC(=O)NC1=O` (stereo unspecified): the compound was called inactive.
Take `C[C@H]1CCCC(=O)CCC/C=C/c2cc(O)cc(O)c2C(=O)O1`: the result was inactive.
As to `O=C1C(Cl)=C(Cl)C(=O)c2ccccc21`, the AC50 is 50 µM (active).
`O=C(O)C(F)(F)C(F)(F)C(F)(F)C(F)(F)C(F)(F)C(F)(F)C(F)(F)C(F)(F)C(F)(F)C(F)(F)F`: the call was inactive.
Same read-out and setting: under `N#CN=C(N)N` stands “inactive”.
Turning to `O=C(OC1CCCCC1)c1ccccc1C(=O)OC1CCCCC1`, the compound was called inactive.
For the compound `CC(=O)[O][Hg][c]1ccccc1`, the AC50 is 27.1 µM (active).
`C[C@@H]1C[C@@H]([C@H](O)CC2CC(=O)NC(=O)C2)C(=O)[C@@H](C)C1`: the compound was called inactive.
Still for that read-out and setting: with `CCOP(=S)(OCC)Oc1nc(Cl)c(Cl)cc1Cl` the entry was “inactive”.
Turning to `CCC[CH2][Sn]([CH2]CCC)([CH2]CCC)[O]C(=O)c1ccccc1`, the AC50 is 5.2 µM (active).
